Reference: PubChem BioAssay (NCATS)
Records with an inconclusive call do not appear. A number with no mark means an inactive call. Active and inactive are the calls of the source. Calls come from the whole dose curve; as a rule, active = well fitted inhibition curve with a large enough effect; inconclusive = small, poorly fitted or top-dose-only effect; inactive = flat fitted curve, though single readings scatter.

Each molecule was assayed on HaCat (assay: Cytotoxic Profiling of Annotated Libraries Using Quantitative High-Throughput Screening (AID 1296008; note: nearly all actives have a fitted effect of over 60% in size)). Settings: Five cell lines viability, CellTiter-Glo ATP luminescence, 48-72 h; max response: active compounds read low.
How it was run: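 Cells exposed to compounds for 48 or 72 hr at 37 degrees Celsius. Viability read as ATP-coupled luminescence with CellTiter-Glo after 10 min at room temperature.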
% is set by controls: 0 for no effect and ±100 for the full control effect; potency is the fitted concentration of half-maximal effect.

In order of rising max response:
1. C=CC(C)(O)CC/C=C(\C)C(=O)OC1C(O)C(CO)OC(OC(=O)C23CCC(C)(C)CC2C2=CCC4C5(C)CCC(OC6OC(COC7OCC(OC(C)=O)C(O)C7OC7OC(COC(C)=O)C(O)C(O)C7O)C(O)C(O)C6O)C(C)(C)C5CCC4(C)C2(C)C(O)C3O)C1OC1OCC(OC2OCC(O)C(OC3OCC(O)C(O)C3O)C2O)C(O)C1O (stereo not given)  -19.8%
2. O=C(O)c1cn(C2CC2)c2cc(N3C[C@@H]4C[C@H]3CN4)c(F)cc2c1=O  -12.6%
3. CC1OC(OC2CCC3(C)C(CCC4(C)C3CC=C3C5CC(C)(C)CCC5(C(=O)OC5OC(CO)C(O)C(O)C5O)CCC34C(=O)O)C2(C)C)C(O)C(O)C1O (stereo not given)  -11.4%
4. O=S(=O)(c1ccc(S(=O)(=O)n2cnc3ccccc32)cc1)N1CCCCCC1  -9.6%
5. CSc1ccc(C(=O)N[C@@H]2CCCC[C@@H]2NC(=O)CNC(=O)c2cc(C(F)(F)F)ccc2NC(=O)NC(C)C)cc1  -8.38%
6. O=C(CSc1nc2c(c(=O)n1-c1ccccc1)SCC2)Nc1ccc(-c2ccccc2)cn1  -7.15%
7. CC(C)S(=O)(=O)NC[C@H](C)c1ccc(NC(=O)c2cc(F)cc(F)c2)cc1  -5.79%
8. CC(C)C(NC(=O)c1ccc2ccccc2n1)C(=O)NC(CC(=O)O)C(=O)COc1c(F)cccc1F (stereo not given)  -3.62%
9. Cc1nc(C)c(-c2ccc(C3CCC(CC(=O)O)CC3)cc2)nc1C(N)=O (stereo not given)  -2.77%
10. CS(=O)(=O)N(CC(=O)NCC1CC1)c1cc(C(F)(F)F)ccc1Cl  -2.56%
11. CC1=CC(=O)C(=C(C)C)CC2C1CCC2(C)O (stereo not given)  -1.27%
12. O=C(O)/C=C/c1cc2c(cc1O[C@@H]1O[C@H](CO)[C@@H](O)[C@H](O)[C@H]1O)OCO2  0.0176%
13. CC(C)C(=O)OC[C@H]1O[C@H](O[C@H]2O[C@H](CO)[C@@H](O)[C@H](O)[C@H]2O)[C@H](O)[C@@H](O)[C@@H]1O  0.512%
14. C=C(C)[C@@H]1CC[C@]2(C)CC[C@]3(C)[C@H](CC[C@@H]4[C@@]5(C)CC[C@@H](O)C(C)(C)[C@@H]5CC[C@]43C)[C@@H]12  0.908%
15. C=C[C@H]1C(O[C@@H]2O[C@H](CO)[C@@H](O)[C@H](O)[C@H]2O)OC=C2C(=O)N3CCc4c([nH]c5ccccc45)[C@H]3C[C@H]21 (stereo not given in full)  2.83%
16. CC(=O)OC1C(O)C2C(C)C3=CC(=O)OC3(O)CC2C2(C)CCCC(C)(CO)C12 (stereo not given)  3.69%
17. COc1ccc(N2CCOCC2)c2sc(NC(=O)N3CCC(C)(O)CC3)nc12  3.93%
18. CC(C)=CCC[C@](C)(O[C@@H]1O[C@H](CO)[C@@H](O)[C@H](O)[C@H]1O)[C@H]1CC[C@]2(C)[C@@H]1[C@H](O)CC1[C@@]3(C)CC[C@H](O)C(C)(C)C3[C@@H](O[C@@H]3O[C@H](CO)[C@@H](O)[C@H](O)[C@H]3O)C[C@]12C (stereo not given in full)  4.06%

For `O=C(c1cn(Cc2cncn2Cc2ccc(Br)cc2)cc1-c1cccc2ccccc12)N1CCOCC1`, the Potency was 5.8 µM (active).
With `COC(C(=O)N1Cc2[nH]nc(NC(=O)c3ccc(N4CCN(C)CC4)cc3)c2C1)c1ccccc1` (stereo not given) the Potency was 5.8 µM (active).
